# Assay outcomes: PubChem BioAssay, National Center for Advancing Translational Sciences (NCATS)
# gsp antag: qHTS for Antagonists of gsp, the Etiologic Mutation Responsible for Fibrous Dysplasia/McCune-Albright Syndrome: qHTS; Potency, µM (series often up to 76.9 µM), actives largely listed as inhibitors; actives 0.4% (n = 340,000); gsp-mutant cells, cAMP HTRF, 30 min; calls by dose curve; cell line not stated here;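 note: intracellular cAMP measured with PDE inhibitor Ro 20-1724 present during compound exposure; nearly all actives have a fitted effect of over 65% in size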
#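 HTRF cAMP read-out (cAMP-d2 plus anti-cAMP antibody-K in lysis buffer, 30 min RT). Before lysis, cells are exposed to compounds with […] for 30 min at 37C in DPBS containing Ca/Mg, BSA and Tween 20.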
# gsp agonist: qHTS for Agonist of gsp, the Etiologic Mutation Responsible for Fibrous Dysplasia/McCune-Albright Syndrome: qHTS; Potency, µM (highest dose often 76.9 µM), usual class: activators; gsp mutant cells, cAMP HTRF, 30 min; actives 0.13% (n = 340,000); active = well fitted activation curve with a large enough effect; inconclusive = small, poorly fitted or top-dose-only effect, or another doubt; inactive = no such curve, though single readings can be large or run the other way; cell line not stated here;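 note: phosphodiesterase inhibitor Ro 20-1724 added with compounds to block cAMP breakdown; nearly all actives have a fitted effect of over 60% in size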
#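 Cells in DMEM/10% FBS with G418 were pretreated with compounds in DMSO plus […] (300 uM stock) for 30 min at 37C. cAMP was measured by HTRF (cAMP-d2 plus anti-cAMP antibody-K) after 30 min at room temperature.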
# Chronic BCR inh: qHTS Assay to Find Inhibitors of Chronic Active B-Cell Receptor Signaling. ABC-DLBCL IkBa-CBG/CBR reporter, luminescence ratio, 4 h. Potency, µM (series often up to 46.1 µM), usual class: inhibitors. actives 0.05% (n = 340,000); active = well fitted inhibition curve with a large enough effect in the signal ratio, with a control signal flat, not every such curve was filed as active; inconclusive = small, poorly fitted or top-dose-only effect, or effect the other way, or a change in a side signal; the % refers to the signal ratio
#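 Concentration-response series (up to 46 uM) were applied to TMD8 dual-reporter cells for 4 h at 37C with doxycycline. Green/red ratio, after filter-overlap correction, defined %Activity; red signal alone was normalised to basal cells and zero luminescence.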
# MBNL1-CUG inh: qHTS Assay for Inhibitors of MBNL1-poly(CUG) RNA binding | TR-FRET MBNL1-His/biotin-(CUG)12 binding, 665/545 ratio | Muscleblind-like protein 1 (Homo sapiens), Q9NR56 | Potency, µM (top dose mostly 57.5 µM), usual class: inhibitors | actives 0.036% (n = 280,000); active = well fitted inhibition curve with a large enough effect in the signal ratio, with a control signal flat, not every such curve was filed as active; inconclusive = small, poorly fitted or top-dose-only effect, or effect the other way, or a change in a side signal; inactive = no such curve, though single readings can be large or run the other way; the % refers to the signal ratio
#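 Ratiometric TR-FRET (665 over 545 nm, excitation 340 nm) tracks disruption of MBNL1-His/biotin-(CUG)12 complex after 60 min at room temperature, with compounds at 92 nM to 58 uM final.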
# S-ASM inh: Inhibitors of Secretory Acid Sphingomyelinase (S-ASM): qHTS | Potency, µM (doses to about 57.5 µM), most hits filed as inhibitors | placental ASM, HMU-PC fluorogenic substrate, 60 min | actives 0.006% (n = 340,000) | AID 504937, 2011 | Sphingomyelin phosphodiesterase (Homo sapiens), P17405; active = well fitted inhibition curve with a large enough effect; inconclusive = small, poorly fitted or top-dose-only effect; inactive = no such curve, though single readings can be large or run the other way
# Target sequence (P17405 47-631 limits assumed): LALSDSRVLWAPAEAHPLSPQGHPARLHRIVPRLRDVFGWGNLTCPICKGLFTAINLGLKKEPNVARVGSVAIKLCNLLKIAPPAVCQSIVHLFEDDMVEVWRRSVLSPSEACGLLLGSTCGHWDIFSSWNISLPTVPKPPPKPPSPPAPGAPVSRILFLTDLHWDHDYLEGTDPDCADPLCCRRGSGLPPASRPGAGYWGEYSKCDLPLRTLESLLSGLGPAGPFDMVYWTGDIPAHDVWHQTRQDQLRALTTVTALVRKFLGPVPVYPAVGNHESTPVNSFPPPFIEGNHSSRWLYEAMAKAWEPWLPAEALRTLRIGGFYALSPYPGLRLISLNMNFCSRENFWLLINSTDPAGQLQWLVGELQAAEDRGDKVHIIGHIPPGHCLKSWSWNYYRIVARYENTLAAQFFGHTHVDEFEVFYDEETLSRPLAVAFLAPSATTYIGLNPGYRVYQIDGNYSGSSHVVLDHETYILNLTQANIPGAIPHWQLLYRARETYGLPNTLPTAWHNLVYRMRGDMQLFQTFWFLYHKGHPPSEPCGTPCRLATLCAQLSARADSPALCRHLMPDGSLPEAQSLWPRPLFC
#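 HMU-PC0 cleavage (9 uM final) by human placental ASM, 60 min at 37 °C following 10 min compound exposure at RT; stopped at pH 10, fluorescence Ex 386/Em 447 nm.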
# Hits are given with their value; – = inactive; ? = inconclusive; · = no result shown; [ ] = remark or other dose. In the library only some 0.62% were active in any assay of this set; here they are far more common.
SMILES,gsp antag,gsp agonist,Chronic BCR inh,MBNL1-CUG inh,S-ASM inh
CN(C)c1ccc(/C=C/c2ccc3c4ccccc4ccc3[n+]2-c2ccccc2)cc1,40µM,–[15.4 µM],?,?,–
N#C/C(=C(/O)C(Cl)(Cl)Cl)c1nc2ccccc2[nH]1,28.2µM,–,?,–,–
Cc1ccc(NC(=O)COc2ccc(N(C)C(=O)C(C)(C)C)cc2)cc1S(=O)(=O)N1CCCCC1,35.5µM,–,?,·,–
CC(C)C(=O)N1CCN(c2ccc(NC(=O)c3cccs3)cc2Cl)CC1,28µM,–,?,–,–
COC(=O)Nc1ccc(SCC(=O)c2cccc([N+](=O)[O-])c2)cc1,–,–,?,?,–
CCN(CC)C(=O)Oc1ccc2oc(=O)cc(-c3cc4cccc(OC)c4o3)c2c1,–,?,–,–,–
O=[N+]([O-])c1ccc(Cl)c(S(=O)(=O)Nc2ccc(-c3ccc(N4CCCC4)nn3)cc2)c1,?,–[15.4 µM],–,·,–
COc1ccc(N2C(=O)C(Cl)=C(Oc3cccc(OC)c3)C2=O)cc1,28µM,–[15.4 µM],–,–,–
Cc1ccc(-c2nc(NCc3cccnc3)c3ccccc3n2)cc1,35.5µM,–,–,·,–
CC1=NN(Cc2ccccc2)C(=O)C1C(c1ccc(Cl)cc1)C(C#N)C#N (stereo not given),–,–,20.6µM,·,–
COC(=O)C1=C(C)OC(N)=C(C#N)C1c1ccc(OC)c(CSc2ccccn2)c1 (stereo not given),50µM,–,–,–,–
Cn1ccnc1SCC(=O)c1ccc(Cl)cc1,–,–,17.8µM,–,–
COc1ccc(N2C(=O)c3ccccc3C2=O)cc1,–,–[15.4 µM],–,?,–
c1ccc(OCCn2c(-c3ccco3)nc3ccccc32)cc1,–,–,?,–,–
COC(=O)c1sc(N2C(=O)C(O)=C(C(=O)c3ccc(C)o3)C2c2ccc(OC)c(OC)c2)nc1C (stereo not given),–,3.5µM,–,–,–
COC(=O)c1ccc(/C=C2/SC(=S)N(CCC(=O)N3CCOCC3)C2=O)cc1,50µM,–,–,–,–
Cc1onc(-c2ccccc2)c1-c1nc2cc(Cl)ccc2c(=O)o1,–,–[15.4 µM],13µM,·,–
Clc1ccc(-c2nc(-c3cc4cc(Cl)ccc4o3)cs2)cc1,28µM,–,–,–,–
COC(=O)C1=C(C)OC(N)=C(C#N)C1c1ccccc1 (stereo not given),–,–,–,–,–
O=C1C(=Cc2cccn2-c2ccccc2)C(=O)c2ccccc21,–,–[15.4 µM],–,–[11.5 µM],–
Cc1nnc(-c2ccc(Cl)cc2)[nH]c1=O,–,–,–,–,–
C[C@H]1CN([C@@H](C)CO)C(=O)c2cc(Br)cnc2O[C@H]1CN(C)C(=O)c1cccnc1,·,32µM,·,·,·
O=C(N/N=C/c1ccc(Br)cc1)c1ccc(F)cc1,–,–,?,–,–
Cc1cc(C)cc(C(=O)OCC(=O)Nc2ncccn2)c1,–,–,–,·,–
O=C(Nc1ccc(-c2cn3ccsc3n2)cc1)C1COc2ccccc2O1 (stereo not given),40µM,–,–,–,–
SMILES,gsp antag,gsp agonist,Chronic BCR inh,MBNL1-CUG inh,S-ASM inh
CC(NC(=O)C(=O)Nc1c2c(nn1-c1ccccc1)CSC2)c1ccccc1 (stereo not given),·,·,–,·,·
Cc1ccc(S(=O)(=O)N2CCN(C(=O)Cn3cnc4c3c(=O)n(C)c(=O)n4C)CC2)cc1C,–,–,–,·,–
Cn1nc(CC(=O)NCc2ccc(C(F)(F)F)cc2)c2ccccc2c1=O,13µM,–,?,–,–
Cc1noc(NS(=O)(=O)c2ccc(N)cc2)c1C,–,·,–,–,–
Cc1noc(NS(=O)(=O)c2ccc(N/C=C\C(=O)c3ccncc3)cc2)c1C,–,20µM,?,?,–
CCCNC(=O)CSc1c(CCC)cnc2c1c(=O)n(C)c(=O)n2C,·,·,–,·,·
Cc1cc(Cl)ccc1OC(C)C(=O)Nc1ccc(C(=O)Nc2ccccc2C(=O)O)cc1 (stereo not given),32µM,–,?,–,–
Cc1noc(NS(=O)(=O)c2ccc(N3C(=O)c4ccccc4C3=O)cc2)c1C,–,2.2µM,–,–,–
CC(=O)Nc1nc2ccc(-c3nc4ccccc4o3)cc2s1,–,?,14.6µM,–,–
O=[N+]([O-])c1ccc(-c2cn3c(n2)CCC3)cc1,–,14.1µM,?,?,–
Cc1cccc(Cn2c(=O)n(-c3ccc(CC(=O)NCc4ccco4)cc3)c(=O)c3sccc32)c1,–,–,5µM,–,–
O=C(O)c1cccc(-n2cccc2C=C2C(=O)c3ccccc3C2=O)c1,35.5µM,–[15.4 µM],–,?,–
O=C(CN1CCN(C(=O)c2ccc(-c3nc4ccccc4s3)o2)CC1)Nc1ccc(F)cc1,45µM,–,?,·,–
CC(=O)c1ccc(N2CCN(C(=O)c3n[nH]c4ccccc34)CC2)cc1,11µM,–[15.4 µM],–,–,–
COc1ccc(Cc2nnc(NC(=O)Nc3ccccc3F)s2)cc1OC,–,?,?,–,–
CCN(CC(=O)NCc1ccc(F)cc1)Cc1nc2ccccc2c(=O)[nH]1,–,–,–,–,–
Cc1snc(S(=O)(=O)/C(C#N)=N/Nc2cccc(C(F)(F)F)c2)c1C#N,35µM,–,?,–,?
CC1CCCCN1C(=O)c1cccc(NC2=C(Cl)C(=O)N(Cc3ccccc3)C2=O)c1 (stereo not given),28.2µM,–,?,·,–
O=C(CSc1n[nH]c(=O)[nH]c1=O)Nc1ccc(Br)cc1Br,–,–,–,·,–
COc1ccc(NC(=O)COc2ccccc2C(N)=O)cc1S(=O)(=O)N1CCCCC1,·,–,·,·,·
Cc1ccc(N2C(=O)N3[C@H](c4cccc(C)c4)[C@@H]4C(=O)N(Cc5ccccc5)C(=O)[C@@H]4[C@]3(C)C2=O)cc1,–,–,–,·,–
CC(OC(=O)c1cccc(-n2cnnn2)c1)C(=O)Nc1cccc(Cl)c1 (stereo not given),–,–,–,·,·
O=S(OCCN1CCCC1)C(c1ccccc1)c1ccccc1 (stereo not given),–,–,·,·,–
CCC1=C(OC(=O)N(CC)CC)N2C(=O)OC(=NCCc3c[nH]c4ccccc34)[C@]2(Cc2ccccc2)[C@H]2C1=CC[C@H]1C(=O)NC(=O)[C@H]12,11µM,–,?,–,–
O=C(C1CCN(S(=O)(=O)c2cccc3nsnc23)CC1)N1CC=C(c2ccccc2)CC1,?,–,–,?,–
Cc1oc2c(c1C(=O)c1ccc(Cl)cc1)C(=O)C(=O)c1ccccc1-2,56µM,–,–,–,–
N#Cc1ccc(-c2nc3ccc(Br)cn3c2Cc2ccccc2)cc1,·,32µM,·,·,·
